Where “and” joins values, the source holds several entries; their conditions need not be identical. Equal values may be shown once. Results filed as inconclusive are left out. Where a call stands in place of a potency, no number is given. Where a structure was tested more than once in an assay, its records may differ in their call. Calls of active or inactive are those of the source. Calls come from the whole dose curve; as a rule, active = well fitted cell-killing curve with a large enough effect in the repeat runs; inconclusive = weak or mixed curves, or effect the other way; inactive = no such curve, though single readings can be large or run the other way.
Assay: Caspase-3/7 induction in CHO-K1 cells by small molecules, qHTS cell viability counter screen (AID 1346979); note: nearly all actives have a fitted effect of over 35% in size
Settings: CellTiter-Fluor fluorescence, 17 h; series mostly up to 92.4 µM
Source text: National Center for Advancing Translational Sciences [NCATS]
NIH Chemical Genomics Center [NCGC]
U.S. Environmental Protection Agency [EPA]
National Institutes of Environmental Health Sciences [NIEHS]
National Toxicology Program [NTP]
U.S. Food and Drug Administration [FDA]
Apoptosis is a process of programmed cell death and plays a central role in the development of multicellular organisms. It is a highly regulated process and induces cell death by activating caspases, which are the members of cysteine aspartic acid-specific protease (caspase) family. Caspases involved in apoptosis are classified by their mechanism of action as initiator caspases (caspase-2, -8, -9 and -10) and executioner caspases (caspase-3, -6, and -7). Inhibition of apoptosis results in number of cancers, autoimmune diseases, inflammatory diseases and viral infection. To identify small molecule compounds that induce apoptosis, a homogeneous, luminescent Caspase-Glo 3/7 assay was used. Wild type CHO-K1 cells were used to screen Tox21 libraries for identifying caspase-3/7 activity inducers. Also cytotoxicity of the compounds was tested in parallel by measuring the cell viability using CellTiter-Fluor assay system in the same wells.
Tox21 Assay Protocol Summary:
CHO-K1 cells were dispensed at 1,500 per well in 5uL of culture medium into white solid bottom 1536-well plates (Corning Life Sciences, Corning, NY) using a Multidrop Combi (Thermo Scientific, Waltham, MA) dispenser. The assay plates were incubated at 37 C and 5% CO2 for 5hr, and then 23nL of compounds dissolved in DMSO and positive control were transferred using a Pintool station (Wako, San Diego, CA). The assay plates were incubated at 37C and 5% CO2 for 17hr. For cytotoxicity read, after 16hr incubation at 37C, 1uL CellTiter-Fluor reagent (Promega Corporation, Madison, WI) was added to each well of the assay plates using Flying Reagent Dispenser (FRD, Aurora Discovery, San Diego, CA). After 1hr incubation at 37C and 5% CO2, the fluorescence signal was quantified using a ViewLux plate reader (PerkinElmer, Shelton, CT).
Potency is the fitted concentration of half-maximal effect.

Question: For `O=C1O[C@H](CO)[C@@H](O)[C@H](O)[C@H]1O`, which Potency is on record?
Answer: inactive

Question: For `CCCCC(CC)C(=O)OCCOCCOCCOC(=O)C(CC)CCCC` (stereo not given), which Potency is on record?
Answer: inactive

Question: For `CC(C)NCC(O)COc1cccc2ccccc12` (stereo not given), which Potency is on record?
Answer: inactive

Question: Which Potency does the source give for `O=[N+]([O-])c1cccc(Cl)c1` here?
Answer: inactive

Question: Which Potency does the source give for `O=c1c(-c2ccc(O)cc2)coc2cc(O)ccc12` here?
Answer: inactive

Question: With `CCCCCCC(C)(C)S` as the compound, how does the Potency read?
Answer: inactive

Question: For `CNC[C@H](O)[C@@H](O)[C@H](O)[C@H](O)CO`, which Potency is on record?
Answer: inactive

Question: Which Potency does the source give for `Cc1ccc(C)c(C)c1` here?
Answer: inactive

Question: With `CC#C[C@]1(O)CC[C@H]2[C@@H]3CCC4=CC(=O)CCC4=C3[C@@H](c3ccc(N(C)C)cc3)C[C@@]21C` as the compound, how does the Potency read?
Answer: 30.6 µM (active)

Question: For `NCCNCCNCCNCCN`, which Potency is on record?
Answer: inactive

Question: Which Potency does the source give for `CCCCOCCO` here?
Answer: inactive

Question: For `OCC1CCCO1` (stereo not given), which Potency is on record?
Answer: inactive

Question: With `O=C(Oc1ccccc1)c1ccc(O)cc1` as the compound, how does the Potency read?
Answer: inactive

Question: For `O=C(Cl)c1c(Cl)c(Cl)c(C(=O)Cl)c(Cl)c1Cl`, which Potency is on record?
Answer: inactive

Question: Which Potency does the source give for `Nc1cc(-c2ccncc2)c[nH]c1=O` here?
Answer: inactive

Question: With `COC(=O)Nc1nc2ccc(Sc3ccccc3)cc2[nH]1` as the compound, how does the Potency read?
Answer: 30.6 µM (active) and 10.6 µM (active)

Question: With `O=C(c1ccc(O)cc1)c1ccc(O)cc1O` as the compound, how does the Potency read?
Answer: inactive

Question: For `C=CC(=O)OCCCCCCCC(C)C`, which Potency is on record?
Answer: inactive

Question: Which Potency does the source give for `O=S(=O)(O)c1cc(S(=O)(=O)O)c2c(N=Nc3ccccc3)c(O)ccc2c1` here?
Answer: 54.7 µM (active) and 34.4 µM (active)

Question: With `CCc1ccccc1O` as the compound, how does the Potency read?
Answer: inactive

Question: Which Potency does the source give for `CCC(C)C=O` (stereo not given) here?
Answer: inactive

Question: With `CCCCCCCCCC(=O)O` as the compound, how does the Potency read?
Answer: inactive

Question: Which Potency does the source give for `CCCCC(CC)COC(=O)/C=C\C(=O)OCC(CC)CCCC` (stereo not given) here?
Answer: inactive

Question: Which Potency does the source give for `OC[C@@H](O)[C@H](O)[C@H](O)[C@@H](O)CO` here?
Answer: inactive

Question: Which Potency does the source give for `CN(C)c1ccc(C(=N)c2ccc(N(C)C)cc2)cc1` here?
Answer: 30.3 µM (active) and 18.6 µM (active)

Question: For `C=C1C2CCC(C2)C1(C)C` (stereo not given), which Potency is on record?
Answer: inactive

Question: For `Nc1nc2ncc(CNc3ccc(C(=O)N[C@@H](CCC(=O)O)C(=O)O)cc3)nc2c(=O)[nH]1`, which Potency is on record?
Answer: inactive

Question: Which Potency does the source give for `O=S(=O)(Oc1ccc(Cl)cc1Cl)c1ccccc1` here?
Answer: inactive

Question: For `ClC1=C(Cl)C(Cl)(Cl)C(Cl)=C1Cl`, which Potency is on record?
Answer: inactive

Question: Which Potency does the source give for `Cc1cc(O)cc(C)c1Cl` here?
Answer: inactive

Question: With `CC1COc2ccccc2N1C(=O)C(Cl)Cl` (stereo not given) as the compound, how does the Potency read?
Answer: 27.3 µM (active) and 30.6 µM (active)

Question: For `CCCCC(CC)COC(=O)CCCCCCCC(=O)OCC(CC)CCCC` (stereo not given), which Potency is on record?
Answer: 43.3 µM (active) and inactive

Question: Which Potency does the source give for `CCCCNC(N)=O` here?
Answer: inactive

Question: With `Cn1c([N+](=O)[O-])cnc1COC(N)=O` as the compound, how does the Potency read?
Answer: inactive

Question: For `OCCOCCOCCOCCO`, which Potency is on record?
Answer: inactive

Question: Which Potency does the source give for `Clc1cc(Cl)c(Cl)cc1Cl` here?
Answer: inactive

Question: With `COC(=O)c1ccccc1O` as the compound, how does the Potency read?
Answer: inactive

Question: For `OC[C@@H](O)[C@@H](O)[C@H](O)[C@@H](O)CO`, which Potency is on record?
Answer: inactive

Question: With `Oc1ccc2ccccc2c1` as the compound, how does the Potency read?
Answer: inactive

Question: Which Potency does the source give for `O=C1N=C(O)CN1/N=C/c1ccc(-c2ccc([N+](=O)[O-])cc2)o1` here?
Answer: 54.5 µM (active) and 26.6 µM (active)
